A selection: hits, their analogues and other compounds. The true share with any hit is near 19%.
Gal4-VP16 FLuc = inhibits Gal4-VP16 luciferase reporter, ROR gamma counter-screen; Drosophila S2 Gal4-VP16 UAS-luciferase, luminescence, 20 h; Potency, µM (top dose mostly 53.6 µM), without a hit: top-dose activity, negative = inhibition, usual class: inhibitors; hit rate 3.5% among 310,000; AID 2546;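 further: Gal4-VP16 expression switched on by copper sulfate through the metallothionein promoter; nearly all actives have a fitted effect of over 50% in size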
DT40 TDP1 CPT = DT40-hTDP1 cell growth loss with CPT. chicken DT40 Tdp1-/-;hTDP1 cells + 20 nM CPT, ATP luminescence, 48 h. Potency, µM (highest dose often 46.2 µM), without a hit: at the top dose activity change, negative = growth inhibition, most hits filed as inhibitors. hit rate 12% among 420,000. AID 686979; further: nearly all actives have a fitted effect of over 55% in size
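Chicken DT40 Tdp1-/- cells stably complemented with human TDP1 were seeded at 400 cells/well in medium containing 20 nM camptothecin, exposed to pin-transferred compounds, and grown at 37 °C for at least 48 hr. Viability was read as ATP luminescence.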
RORgamma inh = inhibitors of mouse ROR gamma transcriptional activity. P51450. Drosophila S2 Gal4-RORgamma UAS-luciferase reporter, 20 h. Potency, µM (series often up to 53.6 µM), without a hit: at the top dose activity change, negative = inhibition, hits mostly inhibitors. hit rate 5.4% among 310,000. AID 2551; further: nearly all actives have a fitted effect of over 60% in size
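Drosophila Schneider cells stably carrying a metallothionein-driven Gal4 DBD–ROR gamma fusion and a UAS-Photinus luciferase reporter were exposed to compound for 1 hr, then induced with copper sulfate (700 uM final) for 20 hr at ambient temperature before luminescence reading.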
TDP1 inh = inhibitors of human tyrosyl-DNA phosphodiesterase TDP1; hit rate 0.28% among 350,000; AID 485290; recombinant TDP1, AlphaScreen DNA substrate cleavage; Potency, µM (series often up to 130 µM), without a hit: at the highest dose activity change, negative = inhibition, usual class: inhibitors; Q9NUW8; further: nearly all actives have a fitted effect of over 40% in size
Target sequence (Q9NUW8 whole entry, looked up): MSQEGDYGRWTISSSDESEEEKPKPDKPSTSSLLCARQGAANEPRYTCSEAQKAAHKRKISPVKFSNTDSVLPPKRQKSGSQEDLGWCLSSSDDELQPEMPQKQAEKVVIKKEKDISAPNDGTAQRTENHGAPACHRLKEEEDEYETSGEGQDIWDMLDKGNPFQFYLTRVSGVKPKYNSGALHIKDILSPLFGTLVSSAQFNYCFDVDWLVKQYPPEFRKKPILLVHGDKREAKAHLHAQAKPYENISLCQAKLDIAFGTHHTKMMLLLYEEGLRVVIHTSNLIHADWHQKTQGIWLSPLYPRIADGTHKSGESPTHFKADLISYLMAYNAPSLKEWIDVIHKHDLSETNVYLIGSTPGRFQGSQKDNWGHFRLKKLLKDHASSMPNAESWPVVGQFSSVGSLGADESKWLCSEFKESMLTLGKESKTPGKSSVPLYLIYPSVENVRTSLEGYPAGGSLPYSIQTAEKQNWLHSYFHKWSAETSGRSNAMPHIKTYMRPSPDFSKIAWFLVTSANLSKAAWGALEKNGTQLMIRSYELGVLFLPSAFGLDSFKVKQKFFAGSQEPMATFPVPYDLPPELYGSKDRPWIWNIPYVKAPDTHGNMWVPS
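AlphaScreen read-out: signal falls as enzyme removes the 3' tyrosine-FITC from a 5'-biotinylated DNA oligo (15 nM, 5 min, RT). Enzyme was E. coli-made recombinant Tdp1 at 1 nM, exposed to compound for 15 min beforehand; beads 10 ug/ml, 10 min.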
TDP1 cell noCPT = qHTS for Inhibitors of human tyrosyl-DNA phosphodiesterase 1 (TDP1): qHTS in cells in absence of CPT; hit rate 15% among 420,000; AID 686978, 2013; DT40 Tdp1-/- hTDP1 cells, no CPT, ATP luminescence, 48 h; Potency, µM (highest dose often 46.2 µM), for the others: at the top dose activity change, negative = growth inhibition, most hits filed as inhibitors; further: nearly all actives have a fitted effect of over 55% in size
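Seeded 400 DT40-hTDP1 cells/well (vehicle DMSO, no 20 nM CPT); pinned compounds; ≥48 hr at 37 °C; CellTiter-Glo luminescence as viability measure.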
An asterisk follows results filed as active; ? = inconclusive; nt = not tested or not shown; [ ] = another dose, or the depositor's remark. The call rests on the fitted dose curve; in most records, active means well fitted curve in the direction sought with a large enough effect; inconclusive means small, poorly fitted or top-dose-only effect, or another doubt; inactive means no such curve, though single readings can be large; an effect the other way counts as inactive or inconclusive. On the % scale 0 is the no-effect control and ±100 the full control effect; potency means the concentration at half of the fitted maximal effect.

SMILES	Gal4-VP16 FLuc	DT40 TDP1 CPT	RORgamma inh	TDP1 inh	TDP1 cell noCPT
O=C(O)c1cccc(S(=O)(=O)Nc2ccc(Cc3ccncc3)cc2)c1	nt	-14%	nt	2%	24%
Cc1ccn2c(NC3CCCCC3)c(-c3ccc(C)o3)nc2c1	nt	16µM*	nt	7%	11µM*
CC(C)C[C@H]1CN([C@@H](Cc2ccccc2)CN2CCC[C@H]2CN2C(=O)C(=O)NC[C@@H]2Cc2ccc(O)cc2)C(=O)C(=O)N1CC1CCCCCC1	nt	?	nt	nt	16µM*
CCC1CCc2nc3sc(C(=O)Nc4ccc(F)cc4F)c(N)c3cc2C1 (stereo not given)	nt	8.2µM*	nt	nt	?
Cn1[nH]c(-c2ccccc2)c(/C=N/O)c1=O	0.89µM*	?	3.5µM*	2%	16µM*
c1ccc(COc2ncnc3c2ncn3CCCNC2CCN(Cc3ccccc3)CC2)cc1	nt	7.3µM*	nt	nt	4.1µM*
CCN(CC)CCOC(=O)c1ccc(NC(=O)c2nn(-c3ccc(C)cc3)c(=O)c3c2c2ccccc2n3C)cc1	nt	1.2µM*	nt	-2%	0.58µM*
CC(C)(C)NC(=O)CSc1nc2ccc(Nc3nc(N4CCOCC4)nc(N4CCOCC4)n3)cc2s1	-23%	13µM*	18%	2%	6.5µM*
Cc1ccc(NS(=O)(=O)c2ccc(OCC(=O)NCc3ccco3)cc2)cc1	-4%	18µM*	31%	7%	?
O=C(c1ccccc1F)N1CCN(c2ccc([N+](=O)[O-])c3ncccc23)CC1	?	15µM*	?	0%	21µM*
CC(C)Oc1cccc(C(=O)C2CCCN(C(=O)c3ccoc3)C2)c1 (stereo not given)	4%	-76%	33%	0%	-88%
COc1ccc(OC)c(CN2CCN(C(=O)c3cccc(S(=O)(=O)Nc4ccc(C)cc4)c3)CC2)c1	nt	26µM*	nt	3%	?
CCN1C[C@@H]2[C@@H]3C(=O)N(Cc4ccccc4)C(=O)[C@@H]3[C@](C)(C1=O)N2C(=O)c1ccc(Br)cc1	nt	-17%	nt	nt	-11%
CCCc1nnc2n1N=C(c1ccc(C)cc1)CS2	-8%	?	-1%	6%	?
CCOC(=O)C1=C(CSc2nc3ccccc3s2)NC(=O)NC1c1cc(C)ccc1C (stereo not given)	0%	?	?	-2%	23µM*
Nc1cc(=O)[nH]c2nnc(SCC(=O)Nc3cccc4ccccc34)n12	-3%	13%	-9%	2%	-11%
CC(C)C[C@H](NC(=O)c1[nH]cnc1C(=O)N[C@@H](C)c1ccccc1)C(=O)OCc1ccccc1	?	29µM*	?	-1%	26µM*
COC(=O)c1sc(N)c(C(=O)OC)c1CSc1nnnn1C	-13%	-14%	?	2%	-15%
c1ccc(-c2nc3ccccn3c2-c2ccccc2)cc1	nt	?	nt	nt	12µM*
CCNC(=O)C1(C)CCN(C(=O)c2ccc(OC)cc2)C1 (stereo not given)	nt	-3%	nt	nt	-10%
COc1ccc2cc(C#N)c(SCC(=O)N3CC(=O)Nc4ccccc43)nc2c1	-14%	0%	-16%	nt	-7%
CCOc1ccccc1CNC(=O)c1ccc(NC(=O)N2CC(C)Sc3ccccc32)cc1 (stereo not given)	nt	13µM*	nt	3%	7.3µM*
CC(CNC(=O)CCCn1c(=O)c2cccn2c2cccnc21)c1ccccc1 (stereo not given)	nt	?	nt	5%	?
O=C(O)/C=C\C(=O)Nc1ccccc1N1CCN(c2ccccc2)CC1	nt	-14%	nt	8%	-19%
O=C(Nc1ccccc1-c1ccccc1)c1cccc([N+](=O)[O-])c1	-4%	-25%	-13%	-8%	-26%
SMILES	Gal4-VP16 FLuc	DT40 TDP1 CPT	RORgamma inh	TDP1 inh	TDP1 cell noCPT
CC(=O)N1c2ccccc2C2(C)C(C1(C)C)C2(Cl)Cl (stereo not given)	9%	-12%	-19%	-3%	?
Cc1ccc(NC(=O)c2oc3ccccc3c2NC(=O)C2CCCCC2)cc1	nt	?	nt	-1%	?
CCOc1ccc(-n2c(N)c(-c3nc4ccccc4n3C)c3nc4ccccc4nc32)cc1	1.3µM*	?	1µM*	-1%	?
C/C(=N\O)C(=O)NCc1ccccn1	nt	-11%	7%[0.365 µM]	1%	-4%
C/C(=N/NS(=O)(=O)c1ccc(C(C)C)cc1)c1ccncc1	-4%	-24%	16%	3%	-20%
COC(=O)N1C2=C(c3ccccc3[C@@H]1CC(=O)Nc1ccc(Br)cc1)[C@@H]1C(=O)N(c3ccccc3)C(=O)[C@@H]1[C@H](C)C2	nt	nt	nt	12%[12.3 µM]	nt
